# Most compounds without a hit are left out; they make up all but 4.1% or so of the library.
# FBA Mtb inh = Mtb fructose-bisphosphate aldolase inhibition. P9WQA3. purified M. tuberculosis FBA, fluorescence read-out. inhibition, % at 1 µM. 2.3% of 360,000 active. AID 588726;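 also: 0% = vehicle and 100% = reference inhibitor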
# Rv3671c inh = inhibits the M. tuberculosis serine protease Rv3671c; inhibition, % at 5.96 µM; 0.048% of 320,000 active; AID 2606; in the data active = inhibition above about 38%;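 also: extracellular domain of Rv3671c used as enzyme; 0% = enzyme with DMSO and 100% = no enzyme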
# GDH-TPI counter-1 = inhibits GDH-TPI coupling enzymes, artifact for Mtb FBA screen; GDH-TPI coupled enzyme counterscreen, NADH absorbance; inhibition, % at 4.8 µM; 1.2% of 360,000 active; AID 588335; in the data active = inhibition above about 30%;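 also: 0% = DMSO wells and 100% = wells lacking the enzyme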
# UGM FP inh = blocks M. tuberculosis UGM enzyme; purified UGM, fluorescence polarization probe displacement; 0.06% of 320,000 active; P9WIQ1; inhibition, % at 10 µM; AID 504406; in the data active = inhibition above about 10%, passing the limit was not always enough
# BH1578 lux ind = quorum light induction in luxS cqsA deficient V. cholerae | 0.16% of 350,000 active | activation, % at 18.7 µM | V. cholerae BH1578 lux reporter, luminescence, 6 h | AID 588436; in the data active = activation mostly above about 9.7%, no sharp cut-off
# RecA intein inh = inhibitors of M. tuberculosis RecA intein splicing; P9WHJ3; cell-free RecA intein splicing, fluorescence; inhibition, % (concentration not given with the values); 0.75% of 290,000 active; AID 2221; in the data active = inhibition above about 30%;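 also: 0% = vehicle wells and 100% = reference inhibitor control wells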
# Mtb FBA confirm = confirmation of M. tuberculosis fructose-bisphosphate aldolase inhibitors; shares compounds with FBA Mtb inh; purified M. tuberculosis FBA, fluorescence read-out; inhibition, % at 1 µM; 78% of 5,600 active;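 also: 0% = vehicle wells and 100% = reference inhibitor wells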
# GDH-TPI counter-2 = inhibits GDH-TPI coupling enzymes, flagging Mtb FBA hits; inhibition, % at 1 µM; GDH-TPI coupled enzyme counterscreen, fluorescence; 81% of 5,600 active; AID 652141; shares compounds with FBA Mtb inh; in the data active = inhibition above about 10%
# The depositor's hits bear a star; i = inactive; . = not tested or not shown; + = active, no number. Rule as the data show it, unless noted: active = inhibition above about 27%; inactive = the rest.
SMILES,FBA Mtb inh,Rv3671c inh,GDH-TPI counter-1,UGM FP inh,BH1578 lux ind,RecA intein inh,Mtb FBA confirm,GDH-TPI counter-2
CCCc1cc(=O)oc2cc(OCc3nn[nH]n3)ccc12,34*,-2,15,1,-1,-2,57*,36*
CCCCNC(=O)CCC(=O)Nc1ccc2nc(N3CCOCC3)cc(C)c2c1,62*,-1,3,2,0,2,4,-7
Cc1oc(-c2cccs2)nc1CNC[C@H]1O[C@@H](n2cnc(C(N)=O)n2)[C@H](O)[C@@H]1O,7,.,9,.,0,.,.,.
CCCCC(O)(c1ccc(CC)cc1)C(CN1CCOCC1)c1ccccc1 (stereo unspecified),0,.,12,-1,i,13,.,.
O=C1CCC/C1=C\Nc1ccc(Cl)c([N+](=O)[O-])c1,-3,1,25,-1,0,1,.,.
CCC(C)Sc1ccc(-c2nc3cc(C)ccn3c2NC2CCCCC2)cc1 (stereo unspecified),33*,-2,29,.,1,.,+,+
CC1(C(=O)NS(=O)(=O)C2CC2)CCCN(C(=O)c2cccc(OC(F)(F)F)c2)C1 (stereo unspecified),2,.,13,.,i,.,.,.
CC(=O)NC(c1cc(Cl)c2ccccc2c1O)C(C)C (stereo unspecified),8,-9,8,2,i,.,.,.
CC(C)C(=O)Nc1cccc(COc2ccc(CN(Cc3ccccc3)C(=O)OC(C)(C)C)cc2)c1,-1,.,0,.,i,.,.,.
CCCN1CCN(CCCNC(=O)c2cc3c(=O)[nH]c4ccc(C)cc4c3s2)CC1,53*,1,6,-5,i,-3,91*,93*
CC1CCCN(C(=O)c2cc(-c3cccs3)nc3ccccc23)C1 (stereo unspecified),83*,-3,26,0,.,.,1,-1
COc1cccc2c1OCC(C(=O)Nc1nccs1)=C2,-6,-40,10,5,i,-2,.,.
CCOC(=O)C1CCCN(c2oc(-c3ccc(F)cc3)nc2C#N)C1 (stereo unspecified),30*,-8,3,1,0,8,+,197*
CCc1cc2c3c(c(=O)oc2cc1OC)CCCC3,67*,4,10,-2,i,3,77*,53*
COc1ccc(-c2nc(-c3ccccc3)c(-c3cc([N+](=O)[O-])ccc3C)[nH]2)cc1O,1,6,11,4,-3,18,.,.
CC1(C)Oc2cc3oc(=O)ccc3c3c2C2C1CCC(C)(O3)C2O (stereo unspecified),29*,.,19,.,0,.,154*,121*
C=CCn1c(-c2cccs2)nc2ccccc21,63*,-6,17,0,1,.,150*,141*
Cc1c(-c2ccnc3cc(C(=O)O)nn23)cnn1C,79*,1,12,-4,i,-13,22,17*
COc1cc2nc(N3CCN(C(=O)[C@H]4COc5ccccc5O4)CC3)nc(N)c2cc1OC,82*,-2,3,1,0,2,63*,38*
CSc1nsc(SC)c1CO,39*,-2,-7,-1,0,-2,2,-8
CCC(C)Sc1ccc(-c2nc3cnccn3c2NC2CCCCC2)cc1 (stereo unspecified),29*,-4,12,3,0,-80,67*,57*
COc1ccc([N+](=O)[O-])cc1NCC(=O)Nc1cccc(S(=O)(=O)N2CCCC2)c1,0,.,3,.,-1,.,.,.
COC(=O)c1cccc(NC(=O)c2cnoc2C)c1,31*,4,-2,1,0,0,95*,73*
CCN(CC)CCCNC(=O)c1cc2c(-c3cccc(OC)c3)nn(C)c2s1,58*,4,12,0,-1,4,102*,87*
Cc1cccc(C(=O)N=C2SC3CS(=O)(=O)CC3N2c2ccccc2)c1 (stereo unspecified),-4,.,-12,.,i,.,.,.
SMILES,FBA Mtb inh,Rv3671c inh,GDH-TPI counter-1,UGM FP inh,BH1578 lux ind,RecA intein inh,Mtb FBA confirm,GDH-TPI counter-2
COc1cccc(/C=N/n2c(N)c(S(=O)(=O)c3cccs3)c3nc4ccccc4nc32)c1,3,-4,3,-1,.,-1,.,.
O=C(Nc1ccc2c(c1)OCO2)c1ccc(Br)c(S(=O)(=O)N2CCCC2)c1,2,1,2,-1,i,6,.,.
O=C(OCc1cc2ccccc2[nH]c1=O)c1ccco1,-1,1,15,1,-6,-2,.,.
COc1ccc(-n2nc([N+](=O)[O-])c(=NCCC3=CCCCC3)n2O)cc1,-5,8,17,0,0,2,.,.
Cc1cccc(NC(=O)CNC(=O)[C@H]2O[C@@H](n3ccc(N)nc3=O)[C@H](O)[C@@H]2O)c1C,-1,.,.,.,.,.,.,.
Cc1cccc(Oc2coc3cc(O)ccc3c2=O)c1,37*,-2,10,2,i,-6,72*,63*
CSc1ncccc1C(=O)Nc1ccc(OC(F)(F)F)cc1,44*,1,1,-1,0,1,33*,34*
CC(=O)C1=C(O)C(=Cc2ccccc2)OC1=O,11,.,26,.,i,.,.,.
COc1ccccc1-c1cc2nc(-c3ccccc3)cc(N3CCN(C(=O)c4ccoc4)CC3)n2n1,55*,.,12,.,0,.,4,1
COCCNC(=O)c1cc2c(-c3ccccc3F)nn(C)c2s1,35*,-22,16,0,0,1,117*,88*
O=C(O)C1CCN(C(=O)COc2ccc3c4c(c(=O)oc3c2)CCCC4)CC1,100*,-7,14,1,-1,-2,57*,48*
COc1cccc(/C=N/n2c(-c3n[nH]c4c3CCC4)n[nH]c2=S)c1O,4,13,5,1,i,-1,.,.
COc1ccc2c(c1)CCC1(C)CC(=O)C=C21 (stereo unspecified),39*,.,37*,.,i,.,46*,45*
